The text below walks through data of PubChem BioAssay AID817 (Emory University Molecular Libraries Screening Center, 2007).

Each structure is given as a SMILES string. The campaign covered roughly 140,000 compounds. About 300 (0.21%) were called active. This is one part of a sample in which actives are shown more often than they occur.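 The calls were made as follows: active = z-score above 3 at both the 24 hr and the 30 hr optical density reads; inactive = the rest, inconclusive results apart.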

This assay in a line: growth rescue of sdo1-depleted yeast, primary screen, S. cerevisiae, bone marrow failure model (AID 817).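 Also: z-score against mean and SD of all compound wells on the same plate.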 The settings on record: S. cerevisiae sdo1-depleted JHY4D growth rescue, at 10 µM, stronger effect = higher value, pdr5 snq2 efflux-pump mutant strain.
The mark [1] stands for this setting: OD600, measured here: growth rescue at 24 h.

`Cc1ccc(S(=O)(=O)C2C(=O)NC3(C)CC2c2ccccc2O3)cc1` (stereo not drawn): the z-score by setting is: (OD600 30 h) 0.78 (inactive); under setting [1], 0.14.

Regarding `Cc1cc(-c2csc(N)n2)c(C)n1-c1ccccc1`, the z-score (OD600 30 h) is 0.37 (inactive) and the z-score under setting [1] was 0.28.

As for `O=S(=O)(NCC1CCCO1)c1cnc(Cl)c(Cl)c1` (stereo not drawn), the z-score (OD600 30 h) is 1.1 (inactive) and the z-score under setting [1] came out at 0.93.

Regarding `Cc1cccc(C(=O)OCC(=O)Nc2sc3c(c2C#N)CCC3)c1`, the z-score reads like this: (OD600 30 h) 1.54 (inactive); under setting [1], 1.79.

Turning to `CN1CCN(C(=O)/C(=C\c2cccs2)NC(=O)c2cccs2)CC1`, the z-score was 0.48 (inactive) (OD600 30 h) and 0.2 under setting [1].

As for `CCOc1ccc(S(=O)(=O)N/N=C(\C)c2ccc(Cl)c(Cl)c2Cl)cc1`, the z-score (OD600 30 h) was 1.17 (inactive) and the z-score under setting [1] is 1.85.

`Cc1[nH]c2ccccc2c1C(=O)COC(=O)C(C)C`: the z-score by setting is: (OD600 30 h) 0.17 (inactive); under setting [1], -0.5.

For `COc1ccc(NC(=S)NC2CCS(=O)(=O)C2)cc1` (stereo not drawn), the z-score by setting is: (OD600 30 h) -0.13 (inactive); under setting [1], -0.11.

On to `Cc1cccc2cc(CN(Cc3cccs3)C(=S)NCc3ccco3)c(=O)[nH]c12`, for which the z-score (OD600 30 h) is -0.84 (inactive) and the z-score under setting [1] is -0.86.

Consider `COc1ccc(-c2csc(NC(=O)COC(=O)c3ccc(Br)o3)n2)cc1`, for which the z-score reads like this: (OD600 30 h) 1.63 (inactive); under setting [1], 1.52.

With `COc1ccc(COC(=O)N/N=C(\C)CC(=O)Nc2ccc(Cl)cc2)cc1`, the z-score was -0.6 (inactive) (OD600 30 h) and -0.79 under setting [1].

As for `COc1ccc(OC(C)C(=O)NCCc2nc3ccccc3[nH]2)cc1` (stereo not drawn), the z-score is, setting by setting: (OD600 30 h) 0.82 (inactive); under setting [1], -0.04.

`COC(=O)c1ccc(NC(=O)CSc2nncc3ccc(OC)c(OC)c23)cc1`: the z-score was -1.41 (inactive) (OD600 30 h) and -0.89 under setting [1].

Take `CC[C@H]1OC(=O)[C@H](C)[C@@H](O[C@H]2C[C@@](C)(OC)[C@@H](O)[C@H](C)O2)[C@H](C)[C@@H](O[C@@H]2O[C@H](C)C[C@H](N(C)C)[C@H]2O)[C@](C)(O)C[C@@H](C)[C@@H]2N[C@@H](COCCOC)O[C@H]([C@H]2C)[C@]1(C)O`: the z-score (OD600 30 h) was 2.24 (inactive) and the z-score under setting [1] came out at 2.51.

With `COc1cc(/C=C/C(=O)OCC(=O)Nc2cccc(Oc3ccccc3)c2)ccc1O`, the z-score (OD600 30 h) was -0.4 (inactive) and the z-score under setting [1] came out at 0.4.

On to `CCCc1cc(=O)[nH]c(SCC(=O)N2CCN(S(=O)(=O)c3ccc(C)cc3C)CC2)n1`, for which the z-score by setting is: (OD600 30 h) 0.64 (inactive); under setting [1], 0.59.

Consider `COCCCNC(=O)CNC(=S)N(Cc1cc(OC)c(OC)c(OC)c1)C1CCCC1`, for which the z-score was 1.27 (inactive) (OD600 30 h) and 0.62 under setting [1].

`CC(=O)N1CCN(CC(=O)Nc2ccc(SC(F)F)cc2)CC1`: the z-score is, setting by setting: (OD600 30 h) 1.61 (inactive); under setting [1], 1.79.

In the case of `O=C(NC(=O)N1CCOCC1)c1ccccc1`, the z-score (OD600 30 h) was 0.99 (inactive) and the z-score under setting [1] was 0.24.

As for `CCOC(=O)c1c(/N=C/C2C(=O)CC(C)(C)CC2=O)sc(C)c1C`, the z-score is, setting by setting: (OD600 30 h) 0.94 (inactive); under setting [1], 1.36.

Take `Cc1nc2scc(-c3cccs3)c2c(=O)n1N`: the z-score is 0.14 (inactive) (OD600 30 h) and -0.79 under setting [1].

Regarding `CC(Oc1ccccc1F)C(=O)NN` (stereo not drawn), the z-score (OD600 30 h) was -0.12 (inactive) and the z-score under setting [1] was -0.98.

Regarding `Cc1[nH]c2ccccc2c1/C=N/NC(=O)CNC(=O)c1ccc2c(c1)OCO2`, the z-score by setting is: (OD600 30 h) 1.92 (inactive); under setting [1], 3.35.

On to `COc1ccc(C(=O)NNS(=O)(=O)c2ccc(C)cc2)cc1`, for which the z-score is -0.36 (inactive) (OD600 30 h) and -1.37 under setting [1].

For `CCc1nnc(NC(=O)[C@@H](NC(=O)c2cccc(C)c2)C(C)C)s1`, the z-score reads like this: (OD600 30 h) 0.02 (inactive); under setting [1], -0.75.

Turning to `Clc1cccc(CN2COc3c(cc(Cl)c4cccnc34)C2)c1`, the z-score is, setting by setting: (OD600 30 h) -1.42 (inactive); under setting [1], 1.02.

In the case of `COc1ccc2c(c1)C(SCC(=O)NCc1ccccc1)CC(C)(C)O2` (stereo not drawn), the z-score (OD600 30 h) was -0.16 (inactive) and the z-score under setting [1] was determined as -0.58.

As for `Cc1cc(C)cc(NC(=S)NCc2ccc(F)cc2)c1`, the z-score (OD600 30 h) is -0.44 (inactive) and the z-score under setting [1] was -0.91.

On to `CCOC(=O)C(C)Sc1nnc(CSc2nc3nc(C)cc(C)n3n2)o1` (stereo not drawn), for which the z-score is 0.4 (inactive) (OD600 30 h) and 0.13 under setting [1].

For `C#CCOCCOCCOCCNc1nc(N2CCN(C(=O)[C@H](C(C)C)n3cc(CCO)nn3)CC2)nc(N2CCN(C(=O)[C@H]([C@@H](C)CC)n3cc(CCCN=C(N)N)nn3)CC2)n1`, the z-score by setting is: (OD600 30 h) 1.22 (inactive); under setting [1], 1.32.

Turning to `O=C(CCN1C(=O)c2ccccc2C1=O)C1=NN[C@@H]2C(=O)N(c3ccc(F)cc3)C(=O)[C@H]12`, the z-score is, setting by setting: (OD600 30 h) 0.12 (inactive); under setting [1], -0.42.

Take `COc1ccc(-c2noc(-c3cccc(OC)c3OC)n2)cc1OC`: the z-score was 0.11 (inactive) (OD600 30 h) and 0.39 under setting [1].

Regarding `O=C(Nn1c(-c2ccc(Cl)cc2)nc2ccccc2c1=O)c1cccnc1Cl`, the z-score runs as follows: (OD600 30 h) 0.6 (inactive); under setting [1], 0.56.

Turning to `C=CCc1ccccc1OCC(=O)N/N=C/c1ccccc1OCC`, the z-score reads like this: (OD600 30 h) 0.63 (inactive); under setting [1], 0.43.

Consider `N/C(=N\OC(=O)N1c2ccccc2Sc2ccccc21)c1ccc(Br)cc1`, for which the z-score was -1.34 (inactive) (OD600 30 h) and -1.41 under setting [1].

As to `C=CCn1c(SCc2ccc(Cl)c(Cl)c2)nnc1C(CO)NC(=O)c1ccc(OC)cc1` (stereo not drawn), the z-score is 0.22 (inactive) (OD600 30 h) and -0.41 under setting [1].

As for `O=C(COC(=O)c1ccc(Oc2ccccc2)cc1)Nc1nnc(-c2ccccc2)o1`, the z-score is 0.36 (inactive) (OD600 30 h) and -0.67 under setting [1].

In the case of `CCn1c(/C=N/NC(=O)c2ccc(OC)cc2)nc2ccccc21`, the z-score is, setting by setting: (OD600 30 h) -1.61 (inactive); under setting [1], -0.95.

As for `COC(=O)c1onc(-c2c(OC)cc(OC)cc2OC)c1C(=O)OC`, the z-score reads like this: (OD600 30 h) 0.49 (inactive); under setting [1], 0.26.

Regarding `COc1ccccc1-n1c(C)nc2cc(C(=O)NCc3ccc4c(c3)OCO4)ccc21`, the z-score was -0.72 (inactive) (OD600 30 h) and -1.61 under setting [1].

As for `COc1ccc(C(=O)CSc2nnc(NC(=O)C3CC(=O)N(c4cccc(OC)c4)C3)s2)cc1` (stereo not drawn), the z-score is -0.16 (inactive) (OD600 30 h) and 0.63 under setting [1].

Consider `O=C(c1ccc(S(=O)(=O)c2ccccc2)cc1)N1CCCCCC1`, for which the z-score by setting is: (OD600 30 h) 1.85 (inactive); under setting [1], 2.69.

In the case of `CC(C)NC(=S)N1CCN(S(C)(=O)=O)CC1`, the z-score (OD600 30 h) is 0.56 (inactive) and the z-score under setting [1] is 0.03.

As for `Cc1ccc(C(=O)CNc2ccc(F)cc2)cc1`, the z-score (OD600 30 h) is 0.78 (inactive) and the z-score under setting [1] amounted to -0.09.

For `O=C(Nc1ccc(CSc2ccccc2)cc1)c1ccc(CN2CCOCC2)cc1`, the z-score runs as follows: (OD600 30 h) -1.65 (inactive); under setting [1], -1.3.

Turning to `CCOc1ccccc1C1CC(c2cccc(NS(C)(=O)=O)c2)=NN1C(=O)c1ccccc1` (stereo not drawn), the z-score was -0.43 (inactive) (OD600 30 h) and -0.52 under setting [1].

Turning to `COc1ccc(C2=NN(C(=O)c3cccnc3)C(c3ccccc3)C2)cc1` (stereo not drawn), the z-score (OD600 30 h) was -0.64 (inactive) and the z-score under setting [1] amounted to -0.53.

Consider `Cc1c(C(=O)NCCN2C(=O)S/C(=C\c3cccs3)C2=O)cccc1[N+](=O)[O-]`, for which the z-score (OD600 30 h) was -0.51 (inactive) and the z-score under setting [1] was -0.6.

With `Cc1[nH]c2ccccc2c1C(=O)CSCC(=O)O`, the z-score (OD600 30 h) was 10.5 (active) and the z-score under setting [1] is 8.73.
